# The whole screen tested about 100,000 compounds, of which about 770 (0.77%) were called active. This excerpt belongs to a sample that is enriched for actives. A number with no mark means an inactive call. No stated cut-off is given here; in the data, active means inhibition above about 50%; inactive means the rest.
# Target: Gag-Pol polyprotein (Human immunodeficiency virus type 1 group M subtype B (isolate HXB2)) (UniProt P04585)
# Experiment: RNase H inhibition, HIV 1 Gag Pol polyprotein, FRET biochemical assay, screening (AID 372)
# Conditions: HIV-1 RT RNase H, FRET RNA/DNA substrate fluorescence; at 10 µM; stronger effect = higher value
row,Structure (SMILES),inhibition
1,Clc1ccc(C2C=C(c3cccs3)Nc3nnnn32)cc1 (stereo unspecified),3%
2,Cc1ccc(-c2nc3ccccc3s2)cc1NC(=O)c1cc(I)ccc1Cl,15%
3,COc1ccc(/C=C2/C(=O)NC(=O)N(Cc3ccco3)C2=O)c2ccccc12,48%
4,CCOc1ccc(C(=O)Nc2cccc(-c3nc4cc(C)c(C)cc4o3)c2)cc1[N+](=O)[O-],11%
5,Cc1ccc(C(=O)COC(=O)c2cccc(N3C(=O)C4C5C=CC(C6CC56)C4C3=O)c2)cc1 (stereo unspecified),9%
6,COc1ccc(N2C(=O)NC(=O)/C(=C\c3cc(I)c(OC)c(OC)c3)C2=O)cc1,7%
7,Cc1ccc2c(c1)-c1c(ssc1=S)C(C)(C)N2C(=O)c1ccco1,48%
8,CCOC(=O)C1=C(C)N=c2s/c(=C\c3ccc(-c4ccc(Cl)cc4)o3)c(=O)n2C1c1ccc(OC)cc1OC (stereo unspecified),51% (active)
9,COc1ccc(CC(=O)Nc2ccc(Cl)cc2C)cc1OC,0%
10,O=C(Nc1nnc(CSCc2ccccc2Cl)s1)Nc1ccc(Cl)cc1Cl,46%
11,COc1ccc(Br)cc1C(=O)Nc1ccc(Cl)cn1,26%
12,Cc1ccccc1CNS(=O)(=O)c1cccs1,0%
13,Cc1ccc(C(=O)Nc2ccc(-c3nc4cc(Cl)cc(Cl)c4o3)cc2)cc1,11%
14,CC(C)c1ccc(/C=C/C(=O)NC(=S)Nc2ccc(S(=O)(=O)N=C(N)N)cc2)cc1,41%
15,Brc1ccc(Nc2nc3ccccc3nc2Nc2ccc(Br)cc2)cc1,55% (active)
16,Cc1ccc(OC(=O)Cn2c(=O)sc3cccc(Cl)c32)cc1C,12%
17,O=C(/C=C/c1ccc(-c2ccccc2[N+](=O)[O-])o1)Nc1ccc(-c2nc3cc(Cl)ccc3o2)cc1,53% (active)
18,CN(c1ccc(C(=O)N2CCCC2)cc1)S(=O)(=O)c1ccccc1,5%
19,CC(C)NC(=O)C12CC3(C)CC(C)(CC(C)(C3)C1)C2,0%
20,O=CNC(NC(=S)Nc1cc(Cl)ccc1Cl)C(Cl)(Cl)Cl (stereo unspecified),17%
21,Cc1ccc2oc(-c3ccc(NC(=O)COc4ccc(Br)cc4)cc3)nc2c1,59% (active)
22,O=C1C2C3C=CC(CC3)C2C(=O)N1/N=C/c1cccs1 (stereo unspecified),56% (active)
23,Cc1sc2nc(-c3ccc(Br)cc3)[nH]c(=O)c2c1C,8%
24,O=C1CC(NCc2ccc3c(c2)OCO3)C(=O)N1c1ccc(Cl)cc1 (stereo unspecified),8%
25,Cc1ccc(C)n1-c1cccc2cccnc12,67% (active)
26,CCc1c(C)sc(NC(=O)C2CCCCC2C(=O)O)c1C#N (stereo unspecified),75% (active)

row,Structure (SMILES),inhibition
1,COc1cc2ccccc2cc1C(=O)Nc1cccc2ccccc12,10%
2,O=C(N/N=C/c1ccc(O)c(Br)c1)c1cccc(Br)c1,0%
3,CCCOC(=O)c1ccc(NC(=S)NC(=O)c2ccc(OCCC)cc2)cc1,20%
4,COc1ccc(C)cc1NC(=O)C(=O)NCc1ccc(Cl)cc1,44%
5,CC(C)COc1ccc(C(=O)Nc2ccc3oc(-c4ccncc4)nc3c2)cc1,1%
6,O=C1S/C(=C/c2ccccc2F)C(=O)N1CNc1ccc(I)cc1,57% (active)
7,CC(C)(C)c1cc(/C=N/NC(=O)c2ccccc2O)cc(C(C)(C)C)c1O,25%
8,Cc1ccc(-c2nc3cc(Cl)ccc3o2)cc1NC(=O)c1cccc(Cl)c1Cl,16%
9,Cc1ccc(NC(=O)c2cccc([N+](=O)[O-])c2)cc1C,1%
10,Cc1ccc2cc(C)c(NCc3ccccn3)nc2c1,6%
11,CCOc1ccc(N(CC(=O)Nc2ccc(C)c(Cl)c2)S(C)(=O)=O)cc1,56% (active)
12,O=C(N/N=C\c1ccc([N+](=O)[O-])cc1)c1cccc2cc[nH]c12,8%
13,Clc1ccc(-c2nnc(-c3ccc4c(c3)OCO4)o2)c(Cl)c1,3%
14,O=C(/C=C\c1ccccc1)Nc1ccc2oc(-c3ccccc3)nc2c1,16%
15,N#Cc1c(-c2ccc(Br)cc2)cc(-c2ccco2)c(C#N)c1N,58% (active)
16,CCOc1c(Br)cc(/C=C2/C(=O)NN(c3ccc(C)c(C)c3)C2=O)cc1OC,22%
17,COc1cc(NC(=O)c2ccc(Cl)cc2Cl)ccc1NC(=O)c1cc2ccccc2o1,21%
18,O=C(Nc1ccc(-c2nc3ccccc3o2)cc1)c1cccs1,5%
19,COc1ccc(N2C(=O)/C(=C\c3c(OC)cc(OC)cc3OC)C(=O)NC2=S)cc1,1%
20,Cc1ccc(NC(=O)C(=O)N/N=C/c2cccc(Cl)c2)cc1,1%
21,O=C(COc1cccc(Cl)c1)N=Nc1c(O)[nH]c(=O)[nH]c1=O,10%
22,COc1ccc(CCNC(=O)C(=O)Nc2ccccc2)cc1,11%
23,Cc1cccnc1NC(=O)Nc1cccc(F)c1,7%
24,N#C/C(=C\c1ccc(-c2ccc([N+](=O)[O-])cc2Br)o1)C(N)=O,22%
25,COC(=O)c1ccc(CSc2nnc(CCCN3C(=O)c4cccc5cccc(c45)C3=O)n2-c2ccccc2)cc1,15%
26,COC(=O)c1ccccc1NS(=O)(=O)c1ccc(Cl)cc1,12%

row,Structure (SMILES),inhibition
1,CCOc1cc(C2C(C(=O)OCc3ccc(OC)cc3)=C(C)NC3=C2C(=O)CCC3)cc(Cl)c1O (stereo unspecified),2%
2,COc1cc(C(=O)N/C(=C/c2ccco2)C(=O)Nc2ccccc2)cc(OC)c1OC,9%
3,O=C(CSCc1cccc(Br)c1)N=Nc1c(O)[nH]c2ccccc12,16%
4,Cc1ccc2nc(-c3ccc(C)c(NC(=O)c4ccc5ccccc5c4)c3)oc2c1,19%
5,O=C(CCCN1C(=O)c2cccc3cccc(c23)C1=O)N1CCCCC1,29%
6,O=C(Nc1ccc2ccccc2c1)c1cc(I)ccc1Cl,23%
7,CCOc1cccc(NC(=O)/C(C#N)=C\c2ccc(-c3cccc([N+](=O)[O-])c3)o2)c1,10%
8,N#C/C(=C\c1cc(Br)ccc1OCc1cccc2ccccc12)C(N)=O,30%
9,O=C(Nc1ccccc1)c1ccc2c(c1)C(=O)N(c1cccc(N3C(=O)c4ccc(C(=O)Nc5ccccc5)cc4C3=O)n1)C2=O,8%
10,COc1ccc(NC(=O)c2sc3cc(C)ccc3c2Cl)c(OC)c1,3%
11,Cc1c(NC(=S)NC(=O)/C=C/c2ccccc2)cccc1-c1nc2ccccc2o1,36%
12,CC(C)(C)c1cc(C(c2ccccc2O)N2CCOCC2)cc(C(C)(C)C)c1O (stereo unspecified),22%
13,CSc1ccc(S(=O)(=O)N(CC(=O)NC2CCCCC2)c2ccc(C)cc2)cc1,13%
14,COc1ccc2oc(=O)c(-c3nnc(Nc4cccc(C)c4)s3)cc2c1,50% (active)
15,O=C(O)c1ccc(N/N=C/c2c(Cl)ccc(Cl)c2Cl)cc1,51% (active)
16,COc1ccc(Br)cc1/C=C/C(=O)Nc1ccc(O)c(-c2nc3ccccc3o2)c1,14%
17,O=C(N/N=C/c1cc([N+](=O)[O-])ccc1Cl)c1ccc(O)c(O)c1,63% (active)
18,CC1=C(C(=O)OCCc2ccccc2)C(c2ccc(O)cc2)C2=C(CCCC2=O)N1 (stereo unspecified),2%
19,CCN1C(=O)/C(=C2\SC(=S)N(c3ccc(Br)cc3)C2=O)c2ccccc21,57% (active)
20,O=C(Nc1ccc(-c2noc(-c3ccccc3F)n2)cc1)c1cccs1,10%
21,O=C(N/N=C/c1ccccc1Cl)c1cccc(Cl)c1,8%
22,COc1cc(/C=C2/SC(N)=NC2=O)ccc1OCc1ccccc1[N+](=O)[O-],39%
23,COc1ccc(/C=C/C(=O)NC(=S)Nc2ccc(I)cc2)cc1,8%
24,COc1ccc(NC(=O)/C=C/c2ccc(C)o2)cc1,21%
25,COc1ccc2oc(=O)c(C(=O)Nc3cccc(Cl)c3)cc2c1,5%
26,S=c1[nH]c2ccccc2n1CCOc1ccccc1,30%

row,Structure (SMILES),inhibition
1,O=C(N/N=C/c1cccc(Cl)c1Cl)c1ccc(O)cc1,0%
2,O=C1C2C3C=CC(CC3)C2C(=O)N1/N=C/c1ccc(O)cc1 (stereo unspecified),0%
3,Cc1ccc(N(CC(=O)N/N=C/c2cccc(Cl)c2)S(=O)(=O)c2ccc(F)cc2)cc1,13%
4,COC(=O)C1=C(C)N(C)C(=O)NC1c1ccccc1I (stereo unspecified),5%
5,CC(C)Cn1nc(-c2ccccc2)c2ccccc2c1=O,18%
6,COc1cc(Br)c(CNc2cccc(C)c2)cc1OC,22%
7,CCOc1ccc(N(CC(=O)N2CCC(C)CC2)S(=O)(=O)c2ccccc2)cc1,8%
8,O=C(Nc1nc2ccc3ccccc3c2s1)c1ccc(C(=O)c2ccccc2)cc1,18%
9,S=C(NCc1ccco1)NC1CCCC1,6%
10,CCOC(=O)C1=C(C)N=c2s/c(=C\c3ccc(-c4ccc(OC)cc4[N+](=O)[O-])o3)c(=O)n2C1c1ccc(SC)cc1 (stereo unspecified),52% (active)
11,COC(=O)C1=C(C)N(c2ccccc2F)C(=O)/C1=C\c1ccccc1F,5%
12,COc1ccc(C2CC(=O)C3=C(C2)NC(C)=C(C(=O)OCCOc2ccccc2)C3c2cccc(Br)c2)cc1 (stereo unspecified),6%
13,CC(=O)C1C(=O)c2cc([N+](=O)[O-])ccc2C1=Nc1ccc(Br)cc1 (stereo unspecified),6%
14,CCOc1ccc(/C=N/n2c(-c3ccc(OC)cc3)n[nH]c2=S)cc1OC,12%
15,COc1cccc(OCCn2cc(C=C3C(=O)NC(=S)NC3=O)c3ccccc32)c1,57% (active)
16,O=C(N/N=C/c1cccc(Cl)c1Cl)c1ccc(Cl)c(Cl)c1,5%
17,O=C(COc1ccc(Br)cc1)Nc1cccc(-c2nc3cc(Cl)ccc3o2)c1,12%
18,CC(NC(=O)CSc1nnc(-c2cccc(F)c2)n1-c1ccccc1)c1ccccc1 (stereo unspecified),15%
19,Cc1ccccc1NC(=O)c1cc(S(=O)(=O)Nc2ccc(Br)cc2)ccc1Cl,10%
20,O=C1OC(c2ccccc2)=N/C1=C\c1ccc(F)c(Br)c1,16%
21,COc1ccc(C(=O)NC(=S)Nc2ccc(NC(=O)c3cc4ccccc4o3)c(OC)c2)cc1,7%
22,O=C(CSc1nc2ccc(N3C(=O)c4ccccc4C3=O)cc2s1)c1ccc(F)cc1,43%
23,O=C1C(=Cc2ccc(Oc3ccc(C(F)(F)F)cc3[N+](=O)[O-])c(Cl)c2)C(=O)c2ccccc21,16%

# From PubChem BioAssay AID372 (MTDP, 2006)
